# High-throughput results deposited in PubChem BioAssay by several laboratories.
# NPR1 activator = GC-A (human) enzyme activation | HEK293 GC-A cells, cGMP TR-FRET, EC30 ANP; 0% at EC30 ANP, 100% saturating ANP | activation, % at 10 µM | AID 1671463 | hit rate 0.14% among 370,000 | P16066; in the data active = activation above about 40%
# NPR2 activator = GC-B (human) receptor activation; P20594; HEK293-GC-B cells, CNP EC30, cGMP TR-FRET; 0% at EC30 CNP, 100% saturating CNP; activation, % at 10 µM; hit rate 0.11% among 370,000;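 active = activation at 10 µM reaching about 35% in either raw or pattern-adjusted values, limit read from the data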
# Target sequence (P20594 whole entry, looked up): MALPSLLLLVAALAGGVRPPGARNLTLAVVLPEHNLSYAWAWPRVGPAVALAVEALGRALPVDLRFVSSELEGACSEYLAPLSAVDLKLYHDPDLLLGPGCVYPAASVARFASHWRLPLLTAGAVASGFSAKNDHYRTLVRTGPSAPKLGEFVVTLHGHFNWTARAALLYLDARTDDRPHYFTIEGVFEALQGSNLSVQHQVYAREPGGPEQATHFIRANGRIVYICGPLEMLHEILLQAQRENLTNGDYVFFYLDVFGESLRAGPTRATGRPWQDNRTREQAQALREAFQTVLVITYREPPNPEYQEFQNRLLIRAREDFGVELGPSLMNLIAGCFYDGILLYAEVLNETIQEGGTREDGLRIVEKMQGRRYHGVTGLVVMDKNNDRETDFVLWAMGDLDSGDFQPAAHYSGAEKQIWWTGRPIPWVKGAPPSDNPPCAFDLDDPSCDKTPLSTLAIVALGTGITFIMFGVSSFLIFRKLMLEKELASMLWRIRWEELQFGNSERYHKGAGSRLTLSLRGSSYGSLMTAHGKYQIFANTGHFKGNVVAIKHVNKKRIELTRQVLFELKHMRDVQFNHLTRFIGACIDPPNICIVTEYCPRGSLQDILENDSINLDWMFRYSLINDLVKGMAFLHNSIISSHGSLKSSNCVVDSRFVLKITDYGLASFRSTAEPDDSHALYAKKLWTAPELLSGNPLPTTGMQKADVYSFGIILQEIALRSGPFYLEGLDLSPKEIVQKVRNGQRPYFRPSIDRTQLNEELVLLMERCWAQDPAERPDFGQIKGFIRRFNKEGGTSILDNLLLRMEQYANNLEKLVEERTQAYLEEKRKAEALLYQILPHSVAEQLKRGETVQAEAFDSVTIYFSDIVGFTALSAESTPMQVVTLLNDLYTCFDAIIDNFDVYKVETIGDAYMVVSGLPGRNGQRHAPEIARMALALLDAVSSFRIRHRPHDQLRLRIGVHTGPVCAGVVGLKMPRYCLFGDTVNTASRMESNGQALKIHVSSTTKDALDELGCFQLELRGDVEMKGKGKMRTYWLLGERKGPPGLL
# MsrA inh = inhibitors of bovine MsrA; purified bovine MsrA, absorbance read-out; inhibition, % at 15.5 µM; hit rate 0.75% among 360,000; AID 651718; in the data active = inhibition above about 4.5%
# bovine MsrA act = activators of bovine methionine sulfoxide reductase A | purified bovine MsrA, absorbance read-out | activation, % at 10.6 µM | hit rate 0.3% among 360,000 | AID 602163; in the data active = activation above about 7.5%
# MsrA act confirm = confirmation of bovine methionine sulfoxide reductase A activators; shares compounds with bovine MsrA act; purified bovine MsrA, absorbance read-out; activation, % at 10.6 µM; hit rate 12% among 1,000; AID 602270; in the data active = activation above about 4%;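 also: enzyme coupled to thioredoxin and thioredoxin reductase with NADPH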
# Hits are given with their value; n = inactive; x = no result shown. A selection: hits, their analogues and other compounds. The true share with any hit is near 1.2%.
SMILES,NPR1 activator,NPR2 activator,MsrA inh,bovine MsrA act,MsrA act confirm
CCOC(=O)c1ccc(NC(=O)/C=C/c2cccs2)cc1,n,n,n,n,x
Cc1cnc(C(=O)OCC(=O)Nc2cccc3ccccc23)cn1,n,n,n,13,n
O=c1cc(CSc2ccccc2)[nH]c(=S)[nH]1,n,n,n,11,n
O=P(c1ccccc1)(c1ccccc1)c1cnc2ccccn12,n,n,x,x,x
O=C(N/N=C/c1c[nH]c2ccccc12)c1cccc(O)c1,n,n,n,n,x
Cc1cc(Cl)ccc1OCc1n[nH]c(=S)n1C1CCCCC1,n,n,n,8.6,n
C=CCNc1nc(NCCOC)c2sc(-c3ccccc3)cc2n1,n,n,n,n,x
C[C@@H]1[C@@H](c2ccccc2)OC(O)([C@H](Cc2ccccc2)NC(=O)OC(C)(C)C)CN1C (some centres not stated),n,n,x,x,x
Cc1ccc(NC(=O)c2ccc(CS(=O)(=O)Cc3ccccc3C)o2)cc1C,n,n,x,x,x
CCC(=O)NNC(=S)NC(=O)c1ccc(C)cc1,n,n,n,n,x
CC(=O)Nc1nnc(Cc2ccccc2)s1,n,n,n,8.6,n
CCOc1cc(/C=N/NC(=O)COc2ccccc2C)ccc1OC(=O)c1cccs1,n,n,n,n,x
O=S1(=O)CC2c3ccccc3CCN2CN1Cc1ccc(F)cc1 (configuration not stated),n,n,x,x,x
Cc1cc(OCC(=O)Nc2nnc(C3CC3)s2)ccc1C(C)C,n,n,n,11,n
CCC(C)N(C(=O)Cn1nc(Cc2ccncc2)c2ccccc2c1=O)C(C)CC (configuration not stated),n,n,x,x,x
COc1cccc2c(=O)cc(C)n(CC(=O)Nc3ccc(C)c(C)c3)c12,n,n,n,9.4,n
CCC(=O)Nc1nc(CC(=O)Nc2ccccc2)cs1,n,n,n,9.4,n
Cc1ccc(-n2c(SC/C=C/c3ccccc3)nnc2-c2ccco2)cc1,n,n,x,x,x
Cc1ccccc1Nc1n[nH]c(=S)s1,n,n,n,11,n
NS(=O)(=O)c1ccc(NC(=O)/C=C/c2cccc(Cl)c2)cc1,n,n,n,n,x
COC(=O)c1cc(C)nc2c1c(C)nn2-c1ccccc1,n,n,n,13,n
Cc1nc2scc(-c3cccs3)c2c(=O)o1,n,n,n,n,x
CCc1cccc(NC(=O)c2cccc3c2C(=O)N(C2CCCCC2)C3)c1,x,x,x,8.6,n
Cc1ccc(NC2=C/C(=N/S(=O)(=O)c3cccs3)c3ccccc3C2=O)cc1C,n,n,n,n,x
CCOC(=O)Cc1csc(NC(=O)Cc2ccccc2)n1,n,n,n,n,x
SMILES,NPR1 activator,NPR2 activator,MsrA inh,bovine MsrA act,MsrA act confirm
CC(CN(C)Cc1ccccc1)OC(=O)c1cccs1 (configuration not stated),n,n,n,8.4,n
COC(=O)c1ccc(C=NNC(=O)c2cc(-c3ccc(C)c(C)c3)n[nH]2)cc1,n,n,x,x,x
S=C(c1ccc(-c2cccc(Cl)c2)o1)N1CCCCC1,n,n,n,n,x
C#CCOCCOCCOCCNc1nc(N2CCN(C(=O)[C@H]([C@@H](C)CC)n3cc(CCCCN)nn3)CC2)nc(N2CCN(C(=O)[C@H](Cc3ccc(O)cc3)n3cc(CCO)nn3)CC2)n1,n,n,x,x,x
O=C(NCSc1ccnc(SCNC(=O)c2ccccc2)n1)c1ccccc1,n,n,n,11,n
O=[N+]([O-])c1cccc(N/N=C/c2cc([N+](=O)[O-])ccc2O)c1,n,n,n,n,x
CCNC(=O)C1(C)CCCN(Cc2noc(-c3c(C)noc3C)n2)C1 (configuration not stated),n,n,n,9.2,n
CN(CCCC(=O)Nc1ccncc1)S(=O)(=O)c1ccc(Cl)cc1,n,n,n,7.9,n
COC(=O)Cc1[nH]n(-c2nc3ccccc3s2)c(=O)c1C(C)=Nc1ccc(Cl)cc1,n,n,n,8.2,n
O=C(COc1ccc(Cl)cc1)Nc1cccc(-c2ccc3nncn3n2)c1,n,n,n,15,n
S=c1[nH]nc(Nc2cccc3ccccc23)s1,n,n,n,8.8,n
C=CCN1[C@H](CC(C)C)COc2cc(F)ccc2S1(=O)=O,n,n,x,x,x
Cc1ccc(NC(=O)C(C)OC(=O)c2ccc(NC(=O)CC#N)cc2)cc1S(=O)(=O)N1CCOCC1 (configuration not stated),n,n,n,9.5,n
COc1cc(C(=O)NCc2ccccc2)cc(Br)c1OC,n,n,n,10,n
CN(Cc1ccccc1F)c1ncnc2sccc12,n,n,n,14,n
CC(C)(C)OC(=O)NCc1cc(F)ccc1/C=C/S(=O)(=O)NCc1ccc(F)cc1,n,n,x,x,x
COc1ccccc1-c1cc(C(F)(F)F)nc(N2CCCC2)n1,n,n,n,n,x
CCOc1ccc(-c2nnc(-c3cccnc3)o2)cc1OCC,n,n,n,9.2,n
CC(C)(C)OC(=O)N1CCC(N[C@@H](Cc2c[nH]c3ccccc23)C(=O)NCC(c2ccccc2)c2ccccc2)(C(=O)NC2CCCCC2)CC1,n,n,x,x,x
COc1ccc(Cc2nnc(NC(=O)Nc3ccccc3F)s2)cc1OC,n,n,n,11,n
CC1CCCCN1C(=O)CSc1nnc(-c2ccco2)n1C (configuration not stated),n,n,n,26,n
CCOC(=O)Cn1c(=O)c2c(nc3n2CCCCN3c2ccc(OCC)cc2)n(C)c1=O,n,n,n,8.0,n
CCC(C)N(C(=O)c1oc(=O)c2ccccc2c1-c1ccc(C)cc1)C(C)CC (configuration not stated),n,n,x,x,x
COCCn1c(SCC(=O)NC(=O)NC(C)(C)C)nc2ccccc21,n,n,n,n,x
Cc1nn(-c2ccccc2)c2nc(-c3ccco3)cc(C(=O)O)c12,n,n,n,n,x
SMILES,NPR1 activator,NPR2 activator,MsrA inh,bovine MsrA act,MsrA act confirm
CC(=O)NNC(=S)NC(=O)c1ccccc1,n,n,n,8.3,n
O=C1C[C@@H]2CCN3C(=O)CCC[C@@H]([C@H]23)[C@H]1Cc1ccccc1,n,n,n,n,x
COc1cc(NC(=O)CSCc2ccccc2)c(C(=O)O)cc1OC,n,n,n,10.0,n
CN1c2ccsc2C(O)=C(C(=S)Nc2ccccc2)S1(=O)=O,n,n,n,n,x
Cc1ccccc1OC(=O)n1c(=S)oc2cc(Cl)ccc21,n,n,n,9.0,n
O=C1c2ccccc2S(=O)(=O)c2cc(C(=O)N(c3ccccn3)c3ccccn3)ccc21,n,n,n,8.0,n
COC(=O)[C@]12C[C@H](CC(=O)NCCc3ccccc3OC)C(=O)N(Cc3ccco3)C1=C[C@H](C1CCCC1)O[C@@H]2C,n,n,x,x,x
Cc1ccc(C(=O)CC(C(=O)O)n2cnc([N+](=O)[O-])n2)cc1 (configuration not stated),n,n,n,9.4,n
COc1ccc(C(C#N)N2CCOCC2)cc1 (configuration not stated),n,n,n,n,x
O=C(Cn1ncc2c1-c1ccccc1OC2)N(Cc1ccco1)C1CCCCC1,n,n,n,7.7,n
CCCC1CCC2(CC1)CCC2OC(=S)Nc1ccccc1OC (configuration not stated),n,n,x,x,x
C[C@@H]1ON(C)[C@H]2C[C@H]3c4[nH]c5c(-c6ccc(C(F)(F)F)cc6)cccc5c4CCN3C(=O)[C@@H]12,n,n,n,x,x
CC(=O)N1c2cc(S(=O)(=O)Nc3c(C)n(C)n(-c4ccccc4)c3=O)c(Br)cc2CC1C (configuration not stated),n,n,x,x,x
Cc1ccc(S(=O)(=O)NC2c3cccc4cccc(c34)C2Sc2nncn2C)cc1 (configuration not stated),n,n,n,15,n
